# Measured values as given in PubChem BioAssay (NCATS).
# Values without a mark were called inactive. Inconclusive results are not listed. Active and inactive are the calls of the source. Unless noted, the call rests on the fitted dose curve; in most records, active means well fitted curve in the direction sought with a large enough effect; inconclusive means small, poorly fitted or top-dose-only effect, or another doubt; inactive means no such curve, though single readings can be large; an effect the other way counts as inactive or inconclusive.
# Columns and labels:
# [1] = target: Cytochrome P450 3A4 (Homo sapiens) (UniProt P08684); experiment: qHTS Assay for Inhibitors and Substrates of Cytochrome P450 3A4 (AID 884)
# Method in brief: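 20 nM human CYP3A4 with 25 uM Luciferin-PPXE (at KM) in 200 mM KPO4, preincubated 10 min with compound; NADPH regeneration started a 60 min RT reaction. Luciferin detected by luminescence, normalized to 57 uM ketoconazole as full inhibition.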
# [2] = target: Cytochrome P450 3A4 (Homo sapiens) (UniProt P08684); experiment: qHTS Assay for Activators of Cytochrome P450 3A4 (AID 885)
# Method in brief: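 Quantitative HTS format: compounds preincubated with 20nM human CYP3A4 and Luciferin-PPXE substrate at KM, reaction started by NADPH regeneration, stopped after 60 min, luciferase luminescence read 20 min later.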
# [3] = target: Tumor susceptibility gene 101 protein (Homo sapiens) (UniProt Q99816); experiment: qHTS Assay for Iinhibitors of HIV-1 Budding by Blocking the Interaction of PTAP/TSG101: Hit Validation (AID 651600)
# Method in brief: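 Measuring PTAP–Tsg101 interaction by FP: protein at 10 uM and fluorescent peptide at 50 nM (final), buffer 10 mM HEPES pH 7.5 with 0.15 M NaCl, 3 mM EDTA, 0.1 mM TCEP, 0.01% Tween 20; 20 min incubation, r.t.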
# [4] = tested on: Zika virus NS2B-NS3 protease; experiment: Primary screen GU AMC qHTS for Zika virus inhibitors (AID 1347154)
# Method in brief: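 Unlinked Zika NS2B hydrophilic domain–NS3 protease complex at 25 nM in 10 mM Tris-HCl pH 8.0, 0.01% Tween 20, with an AMC peptide substrate. Fluorescence change (340/450 nm) over 15 min at room temperature, normalized to controls, fitted to 4-parameter Hill.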
# [5] = tested on: Zika virus NS2B-NS3 protease (linked construct); experiment: Primary screen NINDS Rhodamine qHTS for Zika virus inhibitors (AID 1347160)
# Method in brief: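 Percent inhibition, normalized to uninhibited and enzyme-free controls, is fitted to a 4-parameter Hill equation. Fluorescence change comes from a 15-min cleavage of 1.5 microM bis-peptide Rhodamine110 substrate by 25 nM linked NS2B-NS3 at room temperature.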
# [6] = OV-KATE Cancer Cell Toxicity qHTS against the NCATS CANVASS Library (AID 1347345)
# Method in brief: (§1)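 Step one: seed 1000 cells per well. Step two: incubate 4 h. Step three: add test compounds in 11 concentrations. Step four: culture 72 h, then add CellTiter-Glo and record luminescence after 15min.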
# [7] = HPAF-II Cancer Cell Toxicity qHTS against the NCATS CANVASS Library (AID 1347346)
# Method in brief: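 Luminescence from CellTiter-Glo, added after 72 h compound exposure and a 15 min room-temperature incubation, served as the viability readout. HPAF-II cells (1000/well) received an 11-point concentration series.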
# [8] = UWB1.289 Cancer Cell Toxicity qHTS against the NCATS CANVASS Library (AID 1347347)
# Method in brief: as §1
# [9] = OV-SAHO Cancer Cell Toxicity qHTS against the NCATS CANVASS Library (AID 1347348)
# Method in brief: as §1
# [10] = Panc-1005 Cancer Cell Toxicity qHTS against the NCATS CANVASS Library (AID 1347349)
# Method in brief: as §1
# [11] = COV-362 Cancer Cell Toxicity qHTS against the NCATS CANVASS Library (AID 1347352)
# Method in brief: (§2)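 Luminescent ATP read-out (CellTiter-Glo, 15min at room temperature) measures survival after cells face an 11-point compound series for 72 hours at 37 degrees C/5% CO2.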
# [12] = A2780 Cisplatin Sensitive Ovarian Cancer Cell Toxicity qHTS against the NCATS CANVASS Library (AID 1347353)
# Method in brief: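 Luminescent ATP content (ATPLite, 10 min at room temperature) served as the read-out after cells had been exposed to compounds for 72 hours at 37 °C. Dosing followed an 11-point concentration series.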
# [13] = UWB1.289-WTBRCA1 Cancer Cell Toxicity qHTS against the NCATS CANVASS Library (AID 1347354)
# Method in brief: as §2
# [14] = HPAF-II 24hr Apoptosis Induction qHTS against the NCATS CANVASS Library (AID 1347356)
# Method in brief: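 Luminescent caspase-3/7 signal (DEVD substrate, Caspase-Glo) served as read-out, taken 15 min after reagent addition to HPAF-II cells exposed 24 h to compounds.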
# [15] = HEK293 18hr Apoptosis Induction qHTS against the NCATS CANVASS Library (AID 1347357)
# Method in brief: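 Natural products applied to HEK293 for 18 hr; Caspase-Glo 3/7 readout.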
# [16] = HEK293 24hr Apoptosis Induction qHTS against the NCATS CANVASS Library (AID 1347359)
# Method in brief: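 HEK293 cells, 500 per well, exposed to an 11-point compound series for 24 hours at 37 degrees C. Caspase 3/7 activity read by Caspase-Glo luminescence (DEVD substrate) after 15 min at room temperature.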
# [17] = tested on: NAD(P)H diaphorase (Clostridium kluyveri); experiment: Diaphorse counterscreen qHTS: Assay Interference Panel against the NCATS CANVASS Library (AID 1347362)
# Method in brief: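 Clostridium kluyveri diaphorase in PBS + 0.01% Tween-20 preincubated 15 min with compounds. Resazurin and NADH then added for 5 min at room temperature in the dark; resorufin fluorescence read (ex 525, em 598).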
# [18] = target: Luciferin 4-monooxygenase (Photinus pyralis) (UniProt P08659); experiment: Firefly luciferase counterscreen qHTS: Assay Interference Panel against the NCATS CANVASS Library (AID 1347363)
# Method in brief: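 Purified P. pyralis luciferase (0.04 ug/mL, 4x reagent) added to Tris-acetate buffer with 0.013 mM D-luciferin, 0.013 mM ATP and 13.3 mM Mg-acetate; compounds preincubated 15 min, then luminescence read after 5 min, RT.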
# [19] = KB-3-1 Cancer Cell Toxicity qHTS against the NCATS CANVASS Library (AID 1347366)
# Method in brief: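 Cytotoxicity toward KB-3-1 cells (500/well, DMEM + 10% FBS) was scored by CellTiter-Glo luminescence following 72 hr exposure at 37C, with bortezomib titrated as control.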
# [20] = G06 Cancer Cell Toxicity qHTS against the NCATS CANVASS Library (AID 1347368)
# Method in brief: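 Dog G06 glioma line, 500 cells/well; cpds pin-transferred, 11-pt; 72 hr, 37C/5% CO2; CellTiterGlo luminescence (ATP) endpoint.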
# [21] = MCF7 Cancer Cell Toxicity qHTS against the NCATS CANVASS Library (AID 1347369)
# Method in brief: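 This 72 hr qHTS scored MCF7 viability by CellTiterGlo luminescence, with 500 cells/well; bortezomib titration ran as control.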
# [22] = qHTS for ATAD5 Antagonist screened against the NCATS CANVASS Library (AID 1347370)
# Method in brief: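 HEK293T cells with stably integrated ATAD5-luciferase reporter, 2000/well, 5 h attachment; compounds plus 10 µM 5-fluorouridine, 16 h at 37 °C. Luciferase luminescence read, with CellTiter-Fluor viability read first.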
# [23] = J3T Cancer Cell Toxicity qHTS against the NCATS CANVASS Library (AID 1347371)
# Method in brief: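 Cells plated at 500 per well, compounds pin-transferred, plates incubated 72 hr at 37C, then CellTiterGlo added and luminescence read to measure ATP content.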
# [24] = target: Nuclear receptor subfamily 1 group I member 3 (Homo sapiens) (UniProt Q14994); experiment: qHTS for Constitutive Androstane Receptor (CAR) Antagonist screened against the NCATS CANVASS Library (AID 1347372)
# Method in brief: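 HepG2 cells stably carrying hCAR and CYP2B6-2.2kb luciferase reporter, 2500 cells/well, compound with 50 nM CITCO agonist for 24hr at 37C. ONE-Glo luminescence measured CAR activity; CellTiter-Fluor read viability.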
# [25] = target: Nuclear receptor subfamily 1 group I member 3 (Homo sapiens) (UniProt Q14994); experiment: qHTS for Constitutive Androstane Receptor (CAR) Agonist screened against the NCATS CANVASS Library (AID 1347373)
# Method in brief: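 HepG2-hCAR-CYP2B6 cells, 2500/well, attached 4hr; cpd + PK11195 1.5uM final; 24hr 37C 5% CO2. CellTiter-Fluor viability read, then ONE-Glo luminescence for CAR activation.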
# [26] = qHTS for Hypoxia signaling pathway (HIF-1) antagonists against the NCATS CANVASS Library (AID 1347374)
# Method in brief: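 HRE-bla ME-180 cells in medium with 0.5% dialyzed FBS received compounds (11-point series) plus CoCl2 (60 uM addition stock) for 17 hrs at 37C. Beta-lactamase activity read with CCF4 (405 nm ex, 460/530 nm em); CellTiter-Glo viability measured in same wells.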
# [27] = qHTS for Inflammasome Signaling Inhibitors: IL-1-beta AlphaLISA screen against the NCATS CANVASS Library (AID 1347379)
# Method in brief: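 THP-1 cells pretreated 1 hr with compound (up to 57.5 uM final), then stimulated with LPS (250 ng/mL final) and ATP (1.25 mM final). Secreted IL-1B measured by AlphaLISA after 16 hr; glyburide as positive control.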
# [28] = qHTS for Antimalaria activity screened against the NCATS CANVASS Library (AID 1347380)
# Method in brief: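 Dd2 strain, infected erythrocytes 2.5% Hct final / 0.3% parasitemia. 11-pt qHTS titration, 72 h, 37C, 5% O2, 5% CO2. Lysis buffer + SYBR Green, 18 h, fluorescence 485/535 nm.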
# [29] = Inflammasome Signaling qHTS Counterscreen: IL-1-beta AlphaLISA counterscreen against the NCATS CANVASS Library (AID 1347381)
# Method in brief: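 Cell-free interference check: compounds added to medium spiked with 4 pg purified IL-1β. Anti-IL-1β acceptor beads (6 ug/mL) with 0.6 nM biotinylated antibody added for 1 h at RT, then streptavidin donor beads (24 ug/mL) for 30 min in the dark. AlphaLISA read at 680/615 nm.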
# [30] = Cytotoxicity qHTS for assessment of Hepg2 cells membrane integrity screened against the NCATS CANVASS Library (AID 1347387)
# Method in brief: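 qHTS, 11-pt conc. series, 0.59 nM - 46 uM final; HepG2 2000 cells/well, overnight attachment; 5 hr compound exposure 37C/5% CO2; CytoTox-ONE, 10 min RT; fluorescence ex560/em590 = LDH from damaged membranes.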
# [31] = qHTS for Activators of p53 Stress Response Pathway screened against the NCATS CANVASS Library (AID 1347388)
# Method in brief: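 p53RE-bla HCT-116 cells (4000/well) were pre-incubated for 5 h, then treated with compound (11 points) for 16 h at 37C. After 2 h with CCF4, the 460/530 nm ratio gave reporter activation; CellTiter-Glo measured viability.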
# [32] = qHTS assay for small molecule disruptors of mitochondrial membrane potential screened against the NCATS CANVASS Library (AID 1347389)
# Method in brief: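 HepG2, 2,000 cells/well, attached overnight; compound 1 hr, 37C, 5% CO2; Mito-MPS dye 30 min, 37C; fluorescence 535 nm (monomer) and 590 nm (aggregate); decreased 590/535 ratio = depolarization.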
# [33] = Secretion counterscreen for inhibitors of the SERCaMP assay screened against the NCATS CANVASS Library (AID 1347390)
# Method in brief: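 Natural products are titrated in an 11-point series up to 77 uM onto SH-SY5Y-GLuc STOP cells for 20 h. Secreted reporter activity is measured as coelenterazine-driven luminescence, with Brefeldin A on each plate.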
# [34] = qHTS for activators of Nrf2/ARE signaling pathway screened against the NCATS CANVASS Library (AID 1347391)
# Method in brief: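 Plate ARE-bla HepG2 cells at 2000/well and let them settle 5 h. Pin-transfer compounds in DMSO, incubate 16 h at 37C. Load CCF4 for 2 h at room temperature and read blue/green fluorescence.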
# [35] = qHTS for activators of dead-cell proteases activity screened against the NCATS CANVASS Library (AID 1347392)
# Method in brief: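 HepG2 cells, 2000/well, attached 18 h at 37C, then exposed to compounds (11-point qHTS) for 5 h. Dead-cell protease release read as luminescence from cell-impermeant AAF-aminoluciferin substrate after 15 min at room temperature.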
# [36] = Vero-766 cells viability qHTS against the NCATS CANVASS Library: Counterscreen for Zika virus inhibition assay (AID 1347394)
# Method in brief: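 Counterscreen for toxicity: Vero 766 cells exposed 72 h to an 11-point compound series, viability by CellTiter-Glo.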
# [37] = qHTS for inhibitors of Wild type Zika virus screened against the NCATS CANVASS Library (AID 1347396)
# Method in brief: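 Using ATP-based luminescence (CellTiter Glo), this screen scores rescue of Vero 766 cells from wild-type Zika killing at 72 h post-infection. Compounds are tested in a concentration series.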
# [38] = qHTS for inhibitors of Rabies Virus screened against the NCATS CANVASS Library (AID 1347402; calls by dose curve)
# Chain of Nuclear receptor subfamily 1 group I member 3 (Homo sapiens) (Q14994 whole entry, looked up): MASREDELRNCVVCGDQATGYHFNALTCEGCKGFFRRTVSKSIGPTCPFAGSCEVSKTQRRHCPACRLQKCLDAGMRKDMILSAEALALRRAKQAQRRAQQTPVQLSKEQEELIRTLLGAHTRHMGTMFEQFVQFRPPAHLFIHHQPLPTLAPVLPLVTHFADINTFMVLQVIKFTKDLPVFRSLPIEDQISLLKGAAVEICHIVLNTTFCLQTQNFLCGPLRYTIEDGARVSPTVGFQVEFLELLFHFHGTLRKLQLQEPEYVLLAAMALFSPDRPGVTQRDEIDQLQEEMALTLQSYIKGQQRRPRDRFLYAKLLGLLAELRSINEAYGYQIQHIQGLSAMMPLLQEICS
# Chain of Cytochrome P450 3A4 (Homo sapiens) (P08684 whole entry, looked up): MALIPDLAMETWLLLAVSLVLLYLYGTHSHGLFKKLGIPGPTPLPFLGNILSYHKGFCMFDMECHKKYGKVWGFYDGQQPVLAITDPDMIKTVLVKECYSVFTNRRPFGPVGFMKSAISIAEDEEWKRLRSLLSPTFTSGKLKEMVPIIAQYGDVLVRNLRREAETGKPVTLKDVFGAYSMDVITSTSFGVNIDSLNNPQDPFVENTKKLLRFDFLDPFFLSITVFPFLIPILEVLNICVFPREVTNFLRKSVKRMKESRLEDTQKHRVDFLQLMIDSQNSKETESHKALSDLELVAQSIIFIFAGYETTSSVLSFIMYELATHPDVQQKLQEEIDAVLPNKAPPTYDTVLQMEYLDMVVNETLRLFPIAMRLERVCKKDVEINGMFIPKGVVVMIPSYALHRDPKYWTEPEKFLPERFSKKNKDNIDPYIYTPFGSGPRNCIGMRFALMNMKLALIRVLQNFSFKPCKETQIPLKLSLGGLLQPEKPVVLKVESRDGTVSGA
# Chain of Luciferin 4-monooxygenase (Photinus pyralis) (P08659 whole entry, looked up): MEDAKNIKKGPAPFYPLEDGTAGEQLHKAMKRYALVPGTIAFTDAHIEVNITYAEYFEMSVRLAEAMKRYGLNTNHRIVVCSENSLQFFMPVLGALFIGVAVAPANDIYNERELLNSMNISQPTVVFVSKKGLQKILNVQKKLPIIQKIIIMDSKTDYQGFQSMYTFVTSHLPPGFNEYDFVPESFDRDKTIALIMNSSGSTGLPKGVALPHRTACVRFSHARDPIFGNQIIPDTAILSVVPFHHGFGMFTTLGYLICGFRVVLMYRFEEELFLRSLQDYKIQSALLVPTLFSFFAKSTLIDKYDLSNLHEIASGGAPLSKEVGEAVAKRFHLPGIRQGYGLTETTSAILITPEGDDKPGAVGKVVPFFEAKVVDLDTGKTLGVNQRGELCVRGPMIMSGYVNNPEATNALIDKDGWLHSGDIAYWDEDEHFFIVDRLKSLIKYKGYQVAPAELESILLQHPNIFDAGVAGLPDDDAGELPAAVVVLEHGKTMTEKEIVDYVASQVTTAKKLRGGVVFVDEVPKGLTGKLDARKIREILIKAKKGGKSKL
# Chain of Tumor susceptibility gene 101 protein (Homo sapiens) (Q99816 whole entry, looked up): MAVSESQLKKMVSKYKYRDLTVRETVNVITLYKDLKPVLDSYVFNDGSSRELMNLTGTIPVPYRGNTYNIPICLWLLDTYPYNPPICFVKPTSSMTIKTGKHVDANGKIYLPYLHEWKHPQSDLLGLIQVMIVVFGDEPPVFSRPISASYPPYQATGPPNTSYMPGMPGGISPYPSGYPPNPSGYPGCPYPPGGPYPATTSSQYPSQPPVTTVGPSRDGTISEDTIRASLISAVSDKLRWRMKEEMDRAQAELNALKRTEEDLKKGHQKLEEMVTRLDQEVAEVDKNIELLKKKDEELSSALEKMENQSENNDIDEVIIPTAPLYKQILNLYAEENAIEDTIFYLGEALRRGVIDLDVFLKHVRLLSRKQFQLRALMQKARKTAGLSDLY
structure (smiles),measurement,setting,value
CC(C)C[C@H]1C(=O)N2CCCC2[C@]2(O)O[C@](NC(=O)[C@@H]3C=C4c5cccc6[nH]cc(c56)CC4N(C)C3)(C(C)C)C(=O)N12 (stereo partly drawn),Potency,[1],1 µM (active)
same,Potency,[2],inactive
same,outcome,[3],inactive
same,Potency,[4],inactive
CC[C@@H]1CN2CC[C@@]3(O)C(=Nc4cccc(OC)c43)[C@@H]2C[C@@H]1/C(=C\OC)C(=O)OC,Potency,[5],inactive
same,Potency,[6],inactive
same,Potency,[7],inactive
same,Potency,[8],inactive
same,Potency,[9],inactive
same,Potency,[10],inactive
same,Potency,[11],inactive
same,Potency,[12],inactive
same,Potency,[13],inactive
same,outcome,[14],inactive
same,Potency,[15],inactive
same,Potency,[16],inactive
same,outcome,[17],inactive
same,outcome,[18],inactive
same,Potency,[19],inactive
same,Potency,[20],inactive
same,Potency,[21],inactive
same,Potency,[22],inactive
same,Potency,[23],inactive
same,Potency,[24],inactive
same,outcome,[25],inactive
same,Potency,[26],inactive
same,Potency,[27],inactive
same,Potency,[28],14.9 µM (active)
same,outcome,[29],inactive
same,outcome,[30],inactive
same,Potency,[31],inactive
same,Potency,[32],inactive
same,Potency,[33],inactive
same,Potency,[34],inactive
same,Potency,[35],inactive
same,Potency,[36],inactive
same,Potency,[37],inactive
same,outcome,[38],inactive
